Bioassay records (PubChem BioAssay)
Shiga inhibitor = blocks Shiga toxin action in Vero cells; Vero cells, Shiga toxin protein synthesis inhibition reporter; inhibition, % at 38.7 µM; 9.2% of 290,000 active; AID 2315; in the data active = inhibition mostly above about 28%, no sharp cut-off; inactive = mostly below about 43%; also: 0% is about no effect
Pf growth 48h = inhibits P. falciparum growth in the first generation, 48 h; P. falciparum luciferase growth in erythrocytes, 48 h; Potency, µM (titrated, usually from 28.7 µM), without a hit: at the top dose activity change, negative = inhibition, most hits filed as inhibitors; 5.9% of 310,000 active; also: potency is read from the fitted curve at half-maximal effect; % is scaled to controls: 0 for no effect and ±100 for the full control effect
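Luminescence readout; reporter = integrated firefly luciferase in P. falciparum. RBC culture at 2% hematocrit, 0.1% parasitemia final, 37 C/5% CO2; decreased signal taken as growth inhibition.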
Pf growth 96h = inhibits malaria parasite growth, 96 h; P. falciparum luciferase reporter growth, 96 h; Potency, µM (titrated, usually from 28.7 µM), without a hit: top-dose activity change, negative = inhibition, most hits filed as inhibitors; 6.9% of 320,000 active; AID 504834; also: potency is read from the fitted curve at half-maximal effect; % is scaled to controls: 0 for no effect and ±100 for the full control effect
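Readout is luminescence from an integrated firefly luciferase in P. falciparum. Red cells, 2% hematocrit and 0.05% parasitemia final, were cultured with compound through two parasite generations (96 hours) at 37 C, 5% CO2.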
HCV inhibitor = inhibitors of hepatitis C virus infection; Huh7.5.1 HCVcc-Cre infection, luciferase reporter, 44 h; Potency, µM (titrated, usually from 41.8 µM), for the others: top-dose activity change, negative = inhibition, usual class: inhibitors; 3.4% of 340,000 active; AID 651820; also: potency is read from the fitted curve at half-maximal effect; % is scaled to controls: 0 for no effect and ±100 for the full control effect
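Whole-lifecycle infectious HCVcc-Cre system; cells 1,000/well, compound then virus (~0.5 moi) added 4 h after plating, 44 h culture. Luciferase read 15 sec following 15 min substrate incubation, room temp.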
Cycloheximide cs = affects cycloheximide protein synthesis inhibition readout, counter-screen. cell reporter, cycloheximide protein synthesis inhibition counterscreen. max response, %. 12% of 300,000 active; in the data active = max response mostly above about 13%, no sharp cut-off; inactive = mostly below about 14%; also: read at 38.3 µM for the half of the compounds with a filed dose; 0% is about no effect
HCMV inh = blocks human cytomegalovirus replication. activity change, negative = inhibition, % at 57.5 µM. HFF cells, HCMV-luciferase reporter, 72 h; hits give low values. 4.5% of 410,000 active; in the data active = activity change below about -60%; inconclusive = no clear call, values can overlap the other calls; inactive = above about -39%; also: % is scaled to controls: 0 for no effect and ±100 for the full control effect
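Luciferase read-out from HCMV-luciferase-infected HFFs (MOI 1 PFU/cell) 72 h post infection at 37C; compounds added after 16 h cell attachment; activity normalized between buffer-only basal and Salinomycin (10uM) inhibitor controls.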
Starred values were filed as active, the others as inactive; ? = inconclusive; nt = not tested or not shown; ! = a repeat was not active; [ ] = dose if it differs, or a comment. Shown are actives, neighbours in structure and some others; about 21% of the full set was active somewhere. Unless noted, calls follow the shape of the dose curve; as a rule, active = well fitted inhibition curve with a large enough effect; inconclusive = small, poorly fitted or top-dose-only effect, or another doubt; inactive = no such curve, though single readings can be large or run the other way.

SMILES | Shiga inhibitor | Pf growth 48h | Pf growth 96h | HCV inhibitor | Cycloheximide cs | HCMV inh
O=C(NC1CC1)c1ccc(C2SCC(=O)N2Cc2ccccc2)cc1 (centres undefined) | 14 | ? | ? | 8% | -1 | -34
CC(=O)c1ccc(-c2cccc(C3C4C=CCCC4(C)C(=O)N3Cc3ccccc3)c2)cc1 (centres undefined) | -5 | nt | nt | nt | 14 | nt
COc1ccc(NCc2ccsc2)cc1 | 44* | ? | -30% | 12% | 41* | -16
CC1CN(c2ncnc3c2c(-c2ccccc2)cn3-c2ccc(F)cc2)CC(C)O1 (centres undefined) | -8 | ? | ? | 10µM* | 1 | 8
COCCCNC(=O)CSc1nc2cc(S(=O)(=O)N3CCCCC3)ccc2o1 | nt | -24% | ? | 2% | nt | -21
O=C(CSc1ccc(F)cc1)NC12CC3CC(CC(C3)C1)C2 | 39 | -18% | ? | -6% | 37* | -2
CCOc1ccc(NC(=O)N2CCN(c3nnc(C)c4c(C)n(-c5ccccc5)nc34)CC2)cc1 | nt | nt | nt | nt | nt | 0
Cc1[nH]n(-c2ccccc2)c(=O)c1C(C[N+](=O)[O-])c1ccc(Br)cc1 (centres undefined) | -16 | ? | nt | -8% | -5 | -104*
O=C(/C=C/c1cccc([N+](=O)[O-])c1)c1cccs1 | -6 | -1% | ? | ? | 9 | -90*
CCNC(=O)COC(=O)c1[nH]c(C)c(C(=O)OC)c1C | 71* | 185% | 305% | -8% | 43* | 49
COc1ccc(C(=O)c2cnc3ccc(C)cc3c2S(=O)(=O)c2ccccc2)cc1 | nt | nt | nt | nt | nt | -98*
Cc1onc(-c2c(F)cccc2Cl)c1C(=O)Nc1cccc(S(=O)(=O)NCc2ccco2)c1 | 59* | -26% | ? | -24% | 38* | -14
CCN1CCc2c(sc(NC(=S)NC(=O)c3ccccc3)c2C#N)C1 | 29 | ? | 21% | -20% | 22 | -5
N#Cc1ccc(CSc2ncnc3c2cnn3Cc2ccccc2)cc1 | 9 | ? | 7.4µM* | 0% | -3 | 6
Cc1c(N=Nc2c(O)[nH]c(=S)[nH]c2=O)c(=O)n(-c2ccccc2)n1C | -10 | -16% | ? | 1% | -1 | -14
CCOc1ccc(NCc2cccn2-c2nnc(N3CCC(C(=O)NCCc4ccc(OCC)c(OCC)c4)CC3)s2)cc1 | nt | nt | nt | nt | nt | -80*
O=C(CCc1ccc(S(=O)(=O)N2CCOCC2)cc1)Nc1nccs1 | 0 | ? | ? | 16% | -1 | -7
Cn1c(=O)c(=O)n(C)c2cc(S(=O)(=O)N3CCCC3C(=O)Nc3cccc(F)c3)ccc21 (centres undefined) | nt | nt | nt | nt | nt | -26
Cc1ccc(C(=O)NCCC2=CCCCC2)cc1S(=O)(=O)N1CCCCC1 | nt | 12µM* | 4.7µM* | ? | nt | -32
CCN(c1ccccc1)S(=O)(=O)c1cc2c(cc1C)NC(=O)CO2 | -4 | -17% | ? | -8% | 0 | -17
NC(=O)NC(=O)C(Nc1ccc(N2CCCCC2)cc1)c1ccccc1 (centres undefined) | 121* | 101% | 131% | 13% | 51* | -22
Fc1ccc(-c2cn3cc(C(F)(F)F)cc(Cl)c3n2)cc1 | 103* | 375% | 118% | ? | 28* | 110
COc1cc(/C=C/C(=O)O)cc(S(=O)(=O)Nc2ccc3nc(SC)sc3c2)c1OC | -6 | 3% | 0% | 5% | 8 | -13
O=C(CN1C(=O)c2ccccc2S1(=O)=O)NC1CCCCCC1 | -5 | 50% | ? | 15% | -2 | -75*
Fc1cccc(NCc2cn3ccccc3n2)c1 | 126* | -52% | 21% | 18% | 51* | 52
SMILES | Shiga inhibitor | Pf growth 48h | Pf growth 96h | HCV inhibitor | Cycloheximide cs | HCMV inh
CCOc1ccc(N/C=C\C(=O)c2ccc3c(c2)OCO3)cc1 | nt | nt | nt | 15% | nt | 81
O=C1C2=C(Nc3ccccc3SC2c2ccccc2C(F)(F)F)c2ccccc21 (centres undefined) | nt | nt | nt | nt | nt | -94*
CCOC(=O)c1ccc(NC(=O)c2c(N)n(Cc3ccccc3)c(=O)[nH]c2=O)cc1 | nt | nt | nt | 14% | nt | -39
COC(=O)C(=Cc1ccc(-c2ccsc2C(=O)OC)o1)C(=O)OC | 45* | -9% | -15% | -5% | 38* | 19
CCCC(=O)Nc1ccc(-c2nc3ncccc3o2)cc1 | 175 | -53% | ? | 11% | 20* | 42
COc1ccccc1/C=N/NC(=O)CN(C1=NS(=O)(=O)c2ccccc21)c1ccccc1 | 23 | 1% | 0.15µM* | 6% | -4 | -38
CC1CCC(NC(=O)CCc2cn(Cc3ccc(F)cc3)c3ccccc23)CC1 (centres undefined) | nt | nt | nt | nt | nt | -34
Cc1cc(C)nc(/N=C(\N)Nc2ccc3c(c2)OCCO3)n1 | 41 | ? | -2% | -20% | 17 | -31
COc1ccc(/C=C/C=C2C(=O)NC(=S)NC2=O)cc1 | nt | nt | nt | ? | nt | 7
NC(CSC(c1ccccc1)(c1ccccc1)c1cccc2ccccc12)C(=O)O (centres undefined) | nt | nt | nt | 19% | nt | nt
Cc1ccc(NC(=O)Cn2nnc(C(=O)NCCc3ccccc3)c2N)c(C)c1 | -9 | 49% | 0% | 10% | 9 | nt
CC(C)(C)OC(=O)N1CCC(c2c(C(=O)NCCN3CCOCC3)cnn2-c2cccc(Cl)c2)CC1 | nt | nt | nt | nt | nt | -7
COCCNCCCCOc1c(Cl)cc(C)cc1Br | -29 | -23% | 0% | 11µM* | -3 | -5
Nc1nc(SCC(=O)Nc2ccc([N+](=O)[O-])cc2)[nH]c(=O)c1NC(=O)c1ccc(Br)o1 | 16 | 0% | 28% | 3% | -1 | 39
O=S(=O)(c1ccc(Cl)cc1)N1CCC2(CC1)OCCN2S(=O)(=O)c1cccs1 | nt | 13µM* | ? | -1% | nt | nt
O=C(O)c1cccc(N/N=C/c2ccc(OC(F)(F)F)cc2)c1 | 138* | 336% | ? | 15% | 77* | 47
COc1ccc(OCc2cc(C(=O)N3CCCCCCC3)no2)c(Cl)c1 | 61* | ? | 22% | 12% | 40* | 42
NC(=S)NNC(=O)c1ccccc1Cl | -8 | 7% | 43% | 5% | 2 | 9
COc1cc(C(=O)OCC(=O)N2CCC(C)CC2)cc2c1OCCO2 | nt | -5% | -3% | 3% | nt | -9
COc1cccc(NC(=O)Nc2ccc3c(c2)CCC3)c1 | 75* | 72% | ? | ? | 39* | -27
O=C(COc1ccccc1)NCC(=O)N/N=C/c1ccc(O)cc1O | 4 | ? | ? | -19% | -2 | -28
O=C(Nc1ccc(N2CCOCC2)cc1)c1nc2ccccc2s1 | 91* | -26% | 227% | ? | 54* | 20
COc1ccc(NC(=O)N2c3ccc(OC)cc3[C@@H](NC(=O)c3ccc(C)s3)[C@H](C)[C@H]2c2ccccc2)cc1 | nt | nt | nt | nt | nt | 2
COc1cc(CNc2ccc3[nH]c(=O)[nH]c3c2)ccc1OCc1ccccc1F | 37* | -5% | 348% | ? | 19* | ?
Cc1cccc(N2CN(Cc3cccnc3)CNC2=S)c1C | -6 | 1% | -33% | 1% | 15* | 5
O=C1c2ccccc2C(=O)c2c1ccc(O)c2O | nt | -4% | 16% | 16% | nt | 18
Cc1ccc(CNC(=O)Cc2ccc(-c3ccccc3)cc2)cc1 | -13 | 23% | 36% | 14% | 7 | -6
CCC(Oc1ccccc1OC)C(=O)N1CC(=O)Nc2ccccc21 (centres undefined) | 27 | 8% | -11% | 15% | -7 | -74*
CCOc1ccc(/C=C/C(=O)OC(C)C(=O)NC2CCCCC2C)cc1OC (centres undefined) | nt | ? | 8% | -17% | nt | -13
Cc1ccc2c(Cl)cc(Cl)c(OCC(=O)N3CCCC3)c2n1 | 67* | 10% | 28% | 21% | 35* | 7
